Source: PubChem BioAssay
Only some compounds are listed: those with a hit (about 19% of all), similar ones and a draw of the others.
HT1080 IDH1KD tx – toxicity to HT-1080 IDH1 knockdown cells (counter line) | HT-1080 IDH1 knockdown viability, ATP luminescence, 48 h | Potency, µM (titrated, usually from 46.1 µM), without a hit: at the top dose activity, negative = toxicity, most hits filed as cytotoxic | 360,000 compounds, 2% hits;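 note: potency is the fitted concentration of half-maximal effect; 0% = DMSO wells and -100% = cell-free medium wells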
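CellTiter-Glo luminescence after 48 h compound exposure at 37 degrees C of IDH1-knockdown HT-1080 cells in 5% FBS RPMI. %Activity scaled between DMSO wells and cell-free media wells, with curves fitted and assigned curve classes.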
uPA generation – inhibitors of cell surface uPA generation; AID 540303; 330,000 compounds, 0.31% hits; cell surface uPA generation assay, qHTS; Potency, µM (doses to about 38.3 µM), without a hit: at the top dose activity change, negative = inhibition, actives largely listed as inhibitors; active = well fitted inhibition curve with a large enough effect; inconclusive = small, poorly fitted or top-dose-only effect; inactive = no such curve, though single readings can be large or run the other way; tested in mouse RAW 264.7 cells; note: potency is the fitted concentration of half-maximal effect; nearly all actives have a fitted effect of over 55% in size
DT40 TDP1 no CPT – qHTS for Inhibitors of human tyrosyl-DNA phosphodiesterase 1 (TDP1): qHTS in cells in absence of CPT. DT40 Tdp1-/- hTDP1 cells, no CPT, ATP luminescence, 48 h. Potency, µM (titrated, usually from 46.2 µM), inactives show at the top dose activity change, negative = growth inhibition, usual class: inhibitors. 420,000 compounds, 15% hits. AID 686978, 2013; note: potency is the fitted concentration of half-maximal effect; nearly all actives have a fitted effect of over 55% in size
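Cells were dispensed at 400 per well, compounds added by pin tool, plates incubated ≥48 hr at 37 °C, then CellTiter-Glo added for 30 min at room temperature before luminescence reading. Line: DT40 Tdp1-/- complemented with hTDP1; camptothecin omitted.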
DT40 TDP1 CPT – growth inhibition of DT40 Tdp1-/-;hTDP1 cells with camptothecin (screen for TDP1 inhibitors). chicken DT40 Tdp1-/-;hTDP1 cells + 20 nM CPT, ATP luminescence, 48 h. Potency, µM (highest dose often 46.2 µM), for inactives: top-dose activity change, negative = growth inhibition, hits mostly inhibitors. 420,000 compounds, 12% hits. AID 686979; note: potency is the fitted concentration of half-maximal effect; nearly all actives have a fitted effect of over 55% in size
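Chicken DT40 Tdp1-/- cells complemented with human TDP1, 400 cells/well, exposed to compounds plus 20 nM camptothecin for at least 48 h at 37 C; viability read as ATP content by CellTiter-Glo luminescence.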
HT1080NT lethal – kills 2HG-producing HT-1080-NT fibrosarcoma cells | HT-1080-NT fibrosarcoma viability, CellTiter-Glo ATP luminescence, 48 h | Potency, µM (highest dose often 46.1 µM), inactives show top-dose activity, negative = less viability, usual class: cytotoxic | 360,000 compounds, 1.6% hits | AID 686970;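 note: NT is the 2HG producing partner of a matched IDH1 knockdown line; potency is the fitted concentration of half-maximal effect; 0% = DMSO-treated cells and -100% = media-only wells without cells; nearly all actives have a fitted effect of over 55% in size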
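Luminescent CellTiter-Glo readout after 48 hours of compound exposure at 37 degrees C defined viability of HT-1080-NT cells. Activity was normalized to DMSO wells and cell-free media wells; concentration-response curves were fitted and assigned curve classes.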
IL-1B inflam inh – inflammasome signaling inhibition, IL-1 beta readout; THP-1 LPS/ATP IL-1B secretion, AlphaLISA, 16 h; hits give low values; activity change, % at 57.5 µM; 360,000 compounds, 4.7% hits; AID 743279; in the data active = activity change below about -50%; inconclusive = mostly about -30% to -49%
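THP-1 cells pretreated 1 hr with compounds (up to 57.5 uM final), then stimulated with LPS (250 ng/mL final) plus ATP (1.25 mM final); secreted IL-1B measured by AlphaLISA after 16 hr, decreased signal indicating inhibition.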
* marks the source's active call; other numbers are inactive results; ? = inconclusive; . = no result given; [ ] = remark or other dose. Unless noted, calls come from the whole dose curve; as a rule, active = well fitted curve in the direction sought with a large enough effect; inconclusive = small, poorly fitted or top-dose-only effect, or another doubt; inactive = no such curve, though single readings can be large; an effect the other way counts as inactive or inconclusive. Unless noted, % is set by controls: 0 for no effect and ±100 for the full control effect.

SMILES	HT1080 IDH1KD tx	uPA generation	DT40 TDP1 no CPT	DT40 TDP1 CPT	HT1080NT lethal	IL-1B inflam inh
COc1cc(/C=C2/SC(=O)N(Cc3ccccc3Cl)C2=O)ccc1OCc1ccncc1	11%	1%	?	18µM*	10%	-14
CCOC(=O)c1c(C)oc2nc(C)nc(NCc3ccc(OC)cc3OC)c12	.	.	13µM*	?	.	.
Cc1ccc2nc(-c3ccc(NC(=S)NC(=O)C(C)C)cc3)sc2c1	1.6µM*	3%	-13%	-11%	2.8µM*	?
CCOc1ccc(S(=O)(=O)NCCC(=O)N2CCN(c3ccccc3O)CC2)cc1	0%	-4%	-11%	-24%	5%	-5
COCCn1c(=O)cnc2cnc(OC)nc21	.	.	0%	-10%	.	.
N#CC1=C(N)NC(SCc2ccc(Cl)cc2)=C(C#N)C12CCCCC2	21µM*	-20%	?	?	?	-5
CN(C)CCNS(=O)(=O)c1ccc(N2CCc3ccccc32)c([N+](=O)[O-])c1	?	-2%	26µM*	16µM*	?	-23
N/C(=N\OCC(=O)Nc1ccc(F)c(Cl)c1)c1ccccc1	-11%	-4%	?	23µM*	-21%	-2
O=C(O)CCc1ccc(-c2ccc(Cl)cc2)n1-c1cccc(C(F)(F)F)c1	.	.	-14%	-2%	.	.
CC1(C)CC(=O)C2=C(C1)NC(SCC(=O)Nc1ccccc1)=C(C#N)C21CCCCC1	-16%	1%	?	?	?	?
CN(CC(=O)Nc1ccccc1Br)C(=O)CNC(=O)Cc1cccc2ccccc12	0%	10%	?	-19%	-7%	13
CNc1cncc(-c2ccc(OCCCN(C)C)nc2)n1	1%	.	5%	-3%	12%	-6
CNC(=O)OCc1nc(SC2CCCCO2)n(C)c1COC(=O)NC (stereo not drawn)	0%	.	-10%	?	8%	-1
C#CCOc1ccccc1CNC1CCN(Cc2ccccc2)CC1	0%	-11%	21µM*	?	-6%	-3
CC(C)(C)CC(C)(C)c1ccc(OCCO)cc1	.	.	11µM*	8.4µM*	.	.
O=C(CSc1nnc(-c2c[nH]c3ccccc23)o1)N(Cc1ccccc1)c1ccc(F)cc1	-29%[9.24 µM]	-21%	?	?	?	-65*
CCn1c2ccccc2c2nnc(NN)nc21	3%	-8%	?	?	-2%	32
COc1ccc(S(=O)(=O)N2CCOCC2)cc1NC(=O)COC(=O)c1oc2ccccc2c1C	-1%	6%	?	-10%	-16%	-17
COc1cccc(/C=N/NC(=O)c2ccc(=O)n(C)c2)c1OC	22%	8%	9%	21%	17%	20
COc1cc(/C=N\NC(=O)c2ccc(-c3ccccc3)cc2)cc(OC)c1O	-21%	-15%	-25%	?	0%	?
COc1ccc(Br)cc1C=NNS(=O)(=O)c1ccc(C)cc1	?	.	7.3µM*	?	?	73
O=C(Nc1ccc2nc3n(c(=O)c2c1)CCCC3)c1ccccc1F	12%	6%	1%	-18%	11%	-11
O=C(O)CCCN1C(=O)/C(=C\C(Cl)=C\c2ccccc2)SC1=S	?	5µM*	21µM*	18µM*	?	-95*
CC(C)CCNC(=O)C1CCN(S(=O)(=O)c2cccc3nsnc23)CC1	.	.	-9%	-17%	.	.
O=C1/C(=C\c2ccc(O)c(O)c2)N=C2CCCCCN12	-22%	-8%	?	23µM*	-17%	38
SMILES	HT1080 IDH1KD tx	uPA generation	DT40 TDP1 no CPT	DT40 TDP1 CPT	HT1080NT lethal	IL-1B inflam inh
CC1(C)COC(c2ccc(F)c([N+](=O)[O-])c2)=N1	?	-7%	16µM*	16µM*	?	-102*
Cc1nn(C(C)(C)C)c(NC(=O)c2ccccc2)c1C#N	3%	-4%	?	-16%	9%	10
CSc1ccc(CN2CCC2(C)C(=O)NCc2ccc3c(c2)OCO3)cc1 (stereo not drawn)	-13%	.	?	15µM*	-1%	4
CCn1cc(S(=O)(=O)c2ccc(C)cc2C)c(=O)c2cc(F)c(N3CCCCC3)cc21	.	.	23µM*	?	.	.
CCn1c(/C=C/c2ccccc2)nc2ccccc21	?	?	26µM*	?	?	-8
CC(C)(C)n1nnnc1C(c1cc2ccccc2o1)N(CCC#N)Cc1ccccc1 (stereo not drawn)	3%	.	?	?	-3%	25
Cc1ccc(S(=O)(=O)N2CCC(=O)N(C(COCc3cccc(Cl)c3)Cc3ccccc3)CC2)cc1 (stereo not drawn)	-8%	-17%	18µM*	-91%	0%	10
O=C(Nc1ccc([N+](=O)[O-])cc1)C1CC1(c1ccccc1)c1ccccc1 (stereo not drawn)	?	2%	?	?	?	0
c1csc(-c2noc(CN3CCc4sccc4C3)n2)c1	11%	3%	-1%	-5%	19%	22
CCOC(=O)/C(C#N)=C\c1c(OCC)n(CC)c2ccccc12	-6%	-17%	18µM*	?	-1%	-10
CCC1c2ccccc2C(=O)C1C(N)=O (stereo not drawn)	15%	3%	-5%	-23%	15%	1
O=C(NC1CCN(Cc2ccccc2)CC1)c1ccccc1OCc1ccccc1Cl	?	-5%	?	16µM*	-29%	-88*
OC(COCC(F)(F)C(F)(F)C(F)(F)C(F)F)Cn1c2ccc(Cl)cc2c2cc(Cl)ccc21 (stereo not drawn)	?	-12%	2.6µM*	3.7µM*	?	-97*
O=C(NCC1COc2ccccc2O1)c1ccc(NC(=O)C(c2ccccc2)c2ccccc2)cc1 (stereo not drawn)	-11%	-18%	9.2µM*	18µM*	?	9
O=c1c(-c2cccs2)nc2cnc(N3CCNCC3)nc2n1Cc1cccs1	.	.	13µM*	7.3µM*	.	.
